Data as given in PubChem BioAssay (NCATS).
Records with an inconclusive call do not appear. Unmarked numbers belong to inactive results. The call rests on the fitted dose curve; in most records, active means well fitted curve in either direction with a large enough effect (not every such curve was filed as active); inconclusive means small, poorly fitted or top-dose-only effect, or another doubt; inactive means flat fitted curve, though single readings scatter.
On the % scale 0 is the no-effect control and ±100 the full control effect.

Assay: AP1 Signaling Pathway (AID 357);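 further: ME-180 reporter cells stimulated with EGF at its EC50 level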
Settings: ME-180 (cervical carcinoma) AP-1-bla reporter, EGF-induced, beta-lactamase ratio, 5 h; at 17.2 µM (top of the series) unless noted
In short: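 AP-1-bla ME-180 cells, Opti-MEM + 0.5% dialyzed FBS, plated overnight 37 °C. Cpd titration + EC50 EGF, 5 h 37 °C. CCF4 2.5 h RT; ex 405, em 460/530 ratio → %activity, AC50.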
For `CC(C)Cc1[nH]c(=O)c(C#N)c2c1CCCC2`, the activity change, negative = inhibition was 3.62%.
`CCCCCC1CC(CC#CCN2CCOCC2)C(=O)O1` (stereo not drawn) gave an activity change, negative = inhibition of 9.22%.
`Cn1c(=O)c2c(nc(NCc3ccco3)n2CCc2ccccc2)n(C)c1=O` gave an activity change, negative = inhibition of -0.525%.
Compound `Cc1cc2c(c(=O)n1Cc1cccnc1)C(c1ccccc1)C(C#N)=C(N)O2` (stereo not drawn) has an activity change, negative = inhibition of -14.1%.
`Cc1cc(C)n(-c2ncnc3sc(C)c(C)c23)n1` showed an activity change, negative = inhibition of -15.7%.
Compound `CC12CN3CC(C)(CN(C1)C3c1ccc(Cl)cc1Cl)C2O` (stereo not drawn) has an activity change, negative = inhibition of 3.94%.
`Cc1nnc2n(-c3ccccc3)c(=O)c3c4c(sc3n12)CCCC4` gave an activity change, negative = inhibition of 21.9%.
In the case of `CCCn1nc(Oc2nc(SC)nc(N(C)C)n2)ccc1=O`, the activity change, negative = inhibition is reported as 12.8%.
`COc1ccc2nc(SCC(=O)O)nc(C)c2c1` showed an activity change, negative = inhibition of 5.08%.
Compound `c1ccc(OCc2nn3c(-c4ccco4)nnc3s2)cc1` has an activity change, negative = inhibition of 27.2%.
With `CC(O)(C#CCN1CCOCC1)c1ccccc1` (stereo not drawn) the activity change, negative = inhibition was -0.153%.
`CCCCOc1ccccc1P(=O)(O)CP(=O)(c1ccccc1)c1ccccc1` showed an activity change, negative = inhibition of -13.5%.
In the case of `CN(C)c1ccc(C=NCCC2(O)CCOC(C)(C)C2)cc1` (stereo not drawn), the activity change, negative = inhibition is reported as 0.733%.
`COc1ccc(OC)c(C2C(C#N)=C(N)Oc3cc(C)[nH]c(=O)c32)c1` (stereo not drawn) gave an activity change, negative = inhibition of -7.62%.
For `Clc1ccc2nc(CSc3nc4ccccc4o3)cn2c1`, the activity change, negative = inhibition was -4.14%.
Compound `S=c1[nH]nc(-c2ccco2)n1C1CCCCC1` has an activity change, negative = inhibition of -7.16%.
For `COc1cccc(OC)c1C(=O)Nc1nc2ccc(S(C)(=O)=O)cc2s1`, the activity change, negative = inhibition was -25.1%.
With `CCC(C)Nc1nc(OC)nc(N(C)C#N)n1` (stereo not drawn) the activity change, negative = inhibition was 12.2%.
For `Cc1cc(C)c2c(N)c(C(=O)c3ccccc3)oc2n1`, the activity change, negative = inhibition was 1.21%.
`CSc1nncc(=O)[nH]1` gave an activity change, negative = inhibition of 16.2%.
`COC(=O)c1sc(NC(=O)C(C)C)c(C(=O)OC)c1C` showed an activity change, negative = inhibition of -5.18%.
Compound `COc1ccc(/C(O)=C2/C(=O)C(=O)N(CCCN(C)C)C2c2ccco2)cc1Cl` (stereo not drawn) has an activity change, negative = inhibition of 9.29%.
`COC(=O)c1ccccc1NC(=O)C1COc2ccccc2O1` (stereo not drawn) gave an activity change, negative = inhibition of -7.17%.
`CC1(C)Cc2c(C#N)c(SCCC#N)nc(N3CCOCC3)c2CS1` showed an activity change, negative = inhibition of -12.8%.
In the case of `CCOCc1nc(N)[nH]c(=O)c1Cc1ccc(OC(C)C)cc1`, the activity change, negative = inhibition is reported as 1.48%.
Compound `CCCCOc1ccc(C(=O)N2CCCC2C(=O)O)cc1` (stereo not drawn) has an activity change, negative = inhibition of -0.0169%.
`CC(C)C(C(=O)Nc1ncn[nH]1)N1C(=O)c2ccccc2C1=O` (stereo not drawn) showed an activity change, negative = inhibition of 21.4%.
With `CCOC(=O)NC(O)C(=O)c1cccs1` (stereo not drawn) the activity change, negative = inhibition was 11.6%.
`CCCCOc1ccc(C(=O)Nn2cnnc2)cc1` showed an activity change, negative = inhibition of 15.5%.
In the case of `Nc1nc(NC(=O)c2cccs2)nn1-c1ccccc1`, the activity change, negative = inhibition is reported as 4.21%.
In the case of `CSc1nnc(C)c(=O)[nH]1`, the activity change, negative = inhibition is reported as -4.3%.
`COCCNc1ncnc2c1cnn2-c1ccc(Cl)cc1` showed an activity change, negative = inhibition of -9.71%.
With `CC1CCN(c2ncnc3c2cnn3Cc2ccc(Cl)cc2)CC1` the activity change, negative = inhibition was -26%.
In the case of `Cn1c(N2CCN(c3ccccn3)CC2)nc2c1c(=O)n(Cc1ccccc1Cl)c(=O)n2C`, the activity change, negative = inhibition is reported as 4.27%.
For `CC1CN(c2oc(-c3ccccc3Cl)nc2C#N)CC(C)O1` (stereo not drawn), the activity change, negative = inhibition was 6.37%.
Work on `CCCCOC(=O)c1ccc(NC(=O)CSc2nncn2C)cc1` yielded an activity change, negative = inhibition of 6.24%.
With `COCCNc1oc(-c2ccc(C)cc2)nc1C#N` the activity change, negative = inhibition was -6.25%.
Compound `COc1ccc(Nc2nnc(C)c3ccccc23)cc1C(N)=O` has an activity change, negative = inhibition of -4.55%.
`COc1ccc(N2C(=O)C3C(C2=O)C2C=CC3C23CC3)c(OC)c1` (stereo not drawn) showed an activity change, negative = inhibition of 16.2%.

Assay: NFAT Signaling Pathway (AID 444);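 further: carbachol stimulus at about its EC50 of 1 µM final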
Settings: Jurkat NFAT-bla M1, carbachol, beta-lactamase ratio, 5 h; at 17.2 µM (top of the series) unless noted
In short: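 Read-out: CCF4 FRET ratio (460 nm/530 nm) after 1 h RT dye loading, used for %activity and AC50 from titration series. Cells: Jurkat NFAT-β-lactamase/M1 line, treated with compound plus 1 uM carbachol for 5 h, 37 °C.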
`CC(C)Cc1[nH]c(=O)c(C#N)c2c1CCCC2` gave an activity change, negative = inhibition of 2.23%.
`CCCCCC1CC(CC#CCN2CCOCC2)C(=O)O1` (stereo not drawn) showed an activity change, negative = inhibition of -1.87%.
In the case of `Cn1c(=O)c2c(nc(NCc3ccco3)n2CCc2ccccc2)n(C)c1=O`, the activity change, negative = inhibition is reported as -24%.
`Cc1cc2c(c(=O)n1Cc1cccnc1)C(c1ccccc1)C(C#N)=C(N)O2` (stereo not drawn) showed an activity change, negative = inhibition of 3.75%.
In the case of `Cc1cc(C)n(-c2ncnc3sc(C)c(C)c23)n1`, the activity change, negative = inhibition is reported as -7.26%.
Work on `CC12CN3CC(C)(CN(C1)C3c1ccc(Cl)cc1Cl)C2O` (stereo not drawn) yielded an activity change, negative = inhibition of -12%.
`Cc1nnc2n(-c3ccccc3)c(=O)c3c4c(sc3n12)CCCC4` gave an activity change, negative = inhibition of -2.17%.
With `CCCn1nc(Oc2nc(SC)nc(N(C)C)n2)ccc1=O` the activity change, negative = inhibition was -5.95%.
Work on `COc1ccc2nc(SCC(=O)O)nc(C)c2c1` yielded an activity change, negative = inhibition of 7.89%.
`c1ccc(OCc2nn3c(-c4ccco4)nnc3s2)cc1` showed an activity change, negative = inhibition of 1.21%.
Work on `CC(O)(C#CCN1CCOCC1)c1ccccc1` (stereo not drawn) yielded an activity change, negative = inhibition of 8.45%.
`CCCCOc1ccccc1P(=O)(O)CP(=O)(c1ccccc1)c1ccccc1` gave an activity change, negative = inhibition of -17%.
Compound `CN(C)c1ccc(C=NCCC2(O)CCOC(C)(C)C2)cc1` (stereo not drawn) has an activity change, negative = inhibition of 4.94%.
For `COc1ccc(OC)c(C2C(C#N)=C(N)Oc3cc(C)[nH]c(=O)c32)c1` (stereo not drawn), the activity change, negative = inhibition was -4.06%.
Compound `Clc1ccc2nc(CSc3nc4ccccc4o3)cn2c1` has an activity change, negative = inhibition of 1.67%.
With `S=c1[nH]nc(-c2ccco2)n1C1CCCCC1` the activity change, negative = inhibition was 12.4%.
In the case of `COc1cccc(OC)c1C(=O)Nc1nc2ccc(S(C)(=O)=O)cc2s1`, the activity change, negative = inhibition is reported as 21%.
With `CCC(C)Nc1nc(OC)nc(N(C)C#N)n1` (stereo not drawn) the activity change, negative = inhibition was 12.5%.
For `Cc1cc(C)c2c(N)c(C(=O)c3ccccc3)oc2n1`, the activity change, negative = inhibition was 3.96%.
`CSc1nncc(=O)[nH]1` gave an activity change, negative = inhibition of 0.69%.
For `COC(=O)c1sc(NC(=O)C(C)C)c(C(=O)OC)c1C`, the activity change, negative = inhibition was -9.07%.
`COc1ccc(/C(O)=C2/C(=O)C(=O)N(CCCN(C)C)C2c2ccco2)cc1Cl` (stereo not drawn) gave an activity change, negative = inhibition of -5.99%.
Work on `COC(=O)c1ccccc1NC(=O)C1COc2ccccc2O1` (stereo not drawn) yielded an activity change, negative = inhibition of -19.3%.
In the case of `CC1(C)Cc2c(C#N)c(SCCC#N)nc(N3CCOCC3)c2CS1`, the activity change, negative = inhibition is reported as 3.6%.
For `CCOCc1nc(N)[nH]c(=O)c1Cc1ccc(OC(C)C)cc1`, the activity change, negative = inhibition was 13.9%.
Work on `CCCCOc1ccc(C(=O)N2CCCC2C(=O)O)cc1` (stereo not drawn) yielded an activity change, negative = inhibition of -4.49%.
For `CC(C)C(C(=O)Nc1ncn[nH]1)N1C(=O)c2ccccc2C1=O` (stereo not drawn), the activity change, negative = inhibition was -9.04%.
`CCOC(=O)NC(O)C(=O)c1cccs1` (stereo not drawn) showed an activity change, negative = inhibition of -1.46%.
`CCCCOc1ccc(C(=O)Nn2cnnc2)cc1` gave an activity change, negative = inhibition of 4.61%.
With `Nc1nc(NC(=O)c2cccs2)nn1-c1ccccc1` the activity change, negative = inhibition was 7.64%.
Work on `CSc1nnc(C)c(=O)[nH]1` yielded an activity change, negative = inhibition of -8.38%.
Compound `COCCNc1ncnc2c1cnn2-c1ccc(Cl)cc1` has an activity change, negative = inhibition of -10.4%.
Compound `CC1CCN(c2ncnc3c2cnn3Cc2ccc(Cl)cc2)CC1` has an activity change, negative = inhibition of -2.2%.
For `Cn1c(N2CCN(c3ccccn3)CC2)nc2c1c(=O)n(Cc1ccccc1Cl)c(=O)n2C`, the activity change, negative = inhibition was 8.29%.
Compound `CC1CN(c2oc(-c3ccccc3Cl)nc2C#N)CC(C)O1` (stereo not drawn) has an activity change, negative = inhibition of -6.23%.
With `CCCCOC(=O)c1ccc(NC(=O)CSc2nncn2C)cc1` the activity change, negative = inhibition was 4.69%.
`COCCNc1oc(-c2ccc(C)cc2)nc1C#N` gave an activity change, negative = inhibition of 1.1%.
Work on `COc1ccc(Nc2nnc(C)c3ccccc23)cc1C(N)=O` yielded an activity change, negative = inhibition of 10.7%.
Compound `COc1ccc(N2C(=O)C3C(C2=O)C2C=CC3C23CC3)c(OC)c1` (stereo not drawn) has an activity change, negative = inhibition of 5.04%.
